Experimental data: PubChem BioAssay (Tox21)
Values joined by “and” are separate entries in the source; they are usually repeats but may differ in a detail not shown here. Equal values may be shown once. Inconclusive results are not listed. Where a call stands in place of a potency, no number is given. More than one record can exist for a structure, and the calls need not agree. Active and inactive are the calls of the source. Unless noted, calls follow the shape of the dose curve; as a rule, active = well fitted curve in the direction sought with a large enough effect in the repeat runs; inconclusive = weak or mixed curves; inactive = no such curve, though single readings can be large; an effect the other way counts as inactive or inconclusive.

Key:
[1] = qHTS assay to identify small molecule antagonists of the glucocorticoid receptor (GR) signaling pathway - cell viability counter screen (AID 720693); also: nearly all actives have a fitted effect of over 55% in size
[2] = qHTS assay for identifying genotoxic compounds that show differential cytotoxicity against isogenic chicken DT40 cell lines with known DNA damage response pathways - Rev3 mutant cell line (AID 743014); also: nearly all actives have a fitted effect of over 55% in size; also: potency is read from the fitted curve at half-maximal effect
[3] = qHTS assay for identifying genotoxic compounds that show differential cytotoxicity against isogenic chicken DT40 cell lines with known DNA damage response pathways - Rad54/Ku70 mutant cell line (AID 743015); also: nearly all actives have a fitted effect of over 60% in size; also: potency is read from the fitted curve at half-maximal effect
[4] = qHTS assay to identify small molecule antagonists of the androgen receptor (AR) signaling pathway - cell viability counter screen (AID 743033; also: nearly all actives have a fitted effect of over 45% in size)
[5] = qHTS assay to identify small molecule antagonists of the androgen receptor (AR) signaling pathway using the MDA cell line - cell viability counter screen (AID 743041; also: nearly all actives have a fitted effect of over 45% in size)
How it was run: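 Using the breast carcinoma line MDA-kb2 AR-luc, test chemicals were co-incubated with R1881 for 16 h; CellTiter-Fluor reagent, added at 15.5 h, provided a fluorescence measure of live cells.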

[6] = qHTS assay to identify small molecule antagonists of the thyroid receptor (TR) signaling pathway - cell viability counter screen (AID 743064); also: nearly all actives have a fitted effect of over 50% in size; also: potency is read from the fitted curve at half-maximal effect
How it was run: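 CellTiter-Fluor readout, 30 min at 37 °C/5% CO2, following 23.5 h incubation of GH3.TRE-Luc cells with test compound and 1 nM T3 (final).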

[7] = molecular target: Estrogen receptor (Homo sapiens) (UniProt P03372); experiment: qHTS assay to identify small molecule antagonists of the estrogen receptor alpha (ER-alpha) signaling pathway (AID 743069; active = well fitted curve in the direction sought with a large enough effect in the signal ratio in the repeat runs, not every such curve was filed as active; the % refers to the signal ratio)
How it was run: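 Fluorescence intensity from a beta-lactamase FRET substrate served as the read-out. Cells: HEK293 with stably integrated ER-alpha-UAS-bla reporter. Agonist 17beta-estradiol was co-added with compounds; incubation 18 hr at 37C, substrate 2 hr at room temperature.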

[8] = qHTS assay to identify small molecule antagonists of the estrogen receptor alpha (ER-alpha) signaling pathway - cell viability counter screen (AID 743074; calls by dose curve; also: nearly all actives have a fitted effect of over 45% in size)
[9] = molecular target: Estrogen receptor (Homo sapiens) (UniProt P03372); experiment: qHTS assay to identify small molecule agonists of the estrogen receptor alpha (ER-alpha) signaling pathway (AID 743075; calls by dose curve)
[10] = molecular target: Estrogen receptor (Homo sapiens) (UniProt P03372); experiment: qHTS assay to identify small molecule agonists of the estrogen receptor alpha (ER-alpha) signaling pathway using the BG1 cell line (AID 743079); also: nearly all actives have a fitted effect of over 20% in size
[11] = qHTS assay to identify small molecule antagonists of the estrogen receptor alpha (ER-alpha) signaling pathway using the BG1 cell line (AID 743080; calls by dose curve;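 also: BG1 cells stimulated with 17beta-estradiol alongside compound; series mostly up to about 70 µM; nearly all actives have a fitted effect of over 25% in size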)
How it was run: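 Readout is ONE-Glo luminescence, taken 30 min at room temperature after reagent addition, preceded by a CellTiter-Fluor viability read; BG1-Luc-4E2 cells had received compound and 17beta-estradiol for 21.5 h at 37 C.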

[12] = qHTS assay to identify small molecule antagonists of the estrogen receptor alpha (ER-alpha) signaling pathway using the BG1 cell line - cell viability counter screen (AID 743081);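 also: compound given together with 17beta-estradiol as the ER stimulus; series mostly up to about 70 µM; nearly all actives have a fitted effect of over 45% in size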
[13] = molecular target: Aromatase (Homo sapiens) (UniProt P11511); experiment: qHTS assay to identify aromatase inhibitors (AID 743083); also: series mostly up to about 70 µM; nearly all actives have a fitted effect of over 55% in size
[14] = qHTS assay to identify small molecule antagonists of the thyroid receptor (TR) signaling pathway (AID 743065); also: nearly all actives have a fitted effect of over 55% in size; also: potency is read from the fitted curve at half-maximal effect
How it was run: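 Antagonism measured as loss of luciferase signal in GH3 cells stably carrying a TRE-luciferase reporter, co-treated with compound and T3 (1 nM final) for 23.5 h at 37 C. Viability was read in the same well by CellTiter-Fluor.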

[15] = system: thyroid hormone receptor (rat, GH3 cells); experiment: qHTS assay to identify small molecule agonists of the thyroid receptor (TR) signaling pathway (AID 743066; calls by dose curve)
[16] = molecular target: Androgen receptor (Homo sapiens) (UniProt P10275); experiment: qHTS assay to identify small molecule antagonists of the androgen receptor (AR) signaling pathway (AID 743035; active = well fitted inhibition curve with a large enough effect in the signal ratio in the repeat runs, not every such curve was filed as active; the % refers to the signal ratio)
How it was run: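 AR-bla HEK293 reporter cells; 4 h settle at 37C/5% CO2; compound + R1881 agonist, 16 h at 37C; LiveBLAzer B/G FRET substrate 2 h RT; fluorescence intensity read. qHTS format.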

[17] = molecular target: Androgen receptor (Homo sapiens) (UniProt P10275); experiment: qHTS assay to identify small molecule agonists of the androgen receptor (AR) signaling pathway (AID 743036; active = well fitted activation curve with a large enough effect in the signal ratio in the repeat runs, with a control signal flat, not every such curve was filed as active; the % refers to the signal ratio)
How it was run: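 Following a 4 h settling period, AR-UAS-bla HEK293 cells were dosed with compounds for 16 h at 37C. A 2 h room-temperature incubation with LiveBLAzer B/G FRET substrate preceded the fluorescence measurement.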

[18] = molecular target: Androgen receptor (Homo sapiens) (UniProt P10275); experiment: qHTS assay to identify small molecule agonists of the androgen receptor (AR) signaling pathway using the MDA cell line (AID 743040; also: nearly all actives have a fitted effect of over 20% in size)
How it was run: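 Stable MMTV-luciferase reporter in MDA-kb2 cells; note the promoter carries GR as well as AR response elements. 16 h compound treatment, 37C, 0% CO2; ONE-Glo luminescence endpoint.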

[19] = molecular target: Androgen receptor (Homo sapiens) (UniProt P10275); experiment: qHTS assay to identify small molecule antagonists of the androgen receptor (AR) signaling pathway using the MDA cell line (AID 743042; also: nearly all actives have a fitted effect of over 55% in size)
How it was run: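 Antagonist mode: compounds plus R1881 agonist added to MDA-kb2 AR-luc cells, incubated 16 h at 37C. Luciferase reporter luminescence quantified, with multiplexed CellTiter-Fluor readout for cell viability.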

Sequence of Estrogen receptor (Homo sapiens) (P03372 whole entry, looked up): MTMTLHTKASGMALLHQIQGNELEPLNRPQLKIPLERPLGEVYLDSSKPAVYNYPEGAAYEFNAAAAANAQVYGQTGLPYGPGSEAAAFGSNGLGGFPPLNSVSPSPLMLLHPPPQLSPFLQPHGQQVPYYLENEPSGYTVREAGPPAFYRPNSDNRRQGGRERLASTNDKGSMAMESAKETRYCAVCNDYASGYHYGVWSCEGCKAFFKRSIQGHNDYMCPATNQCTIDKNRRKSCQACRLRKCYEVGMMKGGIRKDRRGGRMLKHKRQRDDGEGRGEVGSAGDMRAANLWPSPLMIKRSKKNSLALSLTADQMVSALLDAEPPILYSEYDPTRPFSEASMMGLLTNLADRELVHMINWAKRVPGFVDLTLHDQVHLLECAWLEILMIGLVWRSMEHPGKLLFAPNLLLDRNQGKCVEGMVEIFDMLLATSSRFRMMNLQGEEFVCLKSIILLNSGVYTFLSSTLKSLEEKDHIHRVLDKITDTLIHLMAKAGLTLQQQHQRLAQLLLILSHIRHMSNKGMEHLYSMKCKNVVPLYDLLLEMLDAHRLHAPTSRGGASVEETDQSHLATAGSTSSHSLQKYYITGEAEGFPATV
Sequence of Androgen receptor (Homo sapiens) (P10275 whole entry, looked up): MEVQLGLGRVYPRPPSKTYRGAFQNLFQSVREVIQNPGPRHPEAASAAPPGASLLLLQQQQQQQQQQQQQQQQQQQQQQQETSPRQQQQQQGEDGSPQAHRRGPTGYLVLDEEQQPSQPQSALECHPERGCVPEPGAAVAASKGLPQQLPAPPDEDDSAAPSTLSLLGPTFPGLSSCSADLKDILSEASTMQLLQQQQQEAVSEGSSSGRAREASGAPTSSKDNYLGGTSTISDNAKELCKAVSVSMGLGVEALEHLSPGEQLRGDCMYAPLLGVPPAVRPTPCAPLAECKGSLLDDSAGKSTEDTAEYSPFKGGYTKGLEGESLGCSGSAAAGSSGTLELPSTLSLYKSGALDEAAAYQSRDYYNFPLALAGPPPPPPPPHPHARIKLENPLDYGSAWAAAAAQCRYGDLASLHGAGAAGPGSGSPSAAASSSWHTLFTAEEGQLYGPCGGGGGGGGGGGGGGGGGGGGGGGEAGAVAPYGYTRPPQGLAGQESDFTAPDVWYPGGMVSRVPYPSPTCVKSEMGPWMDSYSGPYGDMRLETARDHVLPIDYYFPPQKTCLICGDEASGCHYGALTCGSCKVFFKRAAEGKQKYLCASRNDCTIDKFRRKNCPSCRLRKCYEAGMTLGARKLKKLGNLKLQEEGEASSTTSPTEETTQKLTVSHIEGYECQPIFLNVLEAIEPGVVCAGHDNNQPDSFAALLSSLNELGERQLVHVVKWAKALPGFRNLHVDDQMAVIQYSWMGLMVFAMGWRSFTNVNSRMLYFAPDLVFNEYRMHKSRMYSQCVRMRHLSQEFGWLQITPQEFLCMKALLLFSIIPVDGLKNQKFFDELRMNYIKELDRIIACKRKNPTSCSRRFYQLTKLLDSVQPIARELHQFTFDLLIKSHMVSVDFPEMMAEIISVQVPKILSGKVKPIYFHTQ
Sequence of Aromatase (Homo sapiens) (P11511 whole entry, looked up): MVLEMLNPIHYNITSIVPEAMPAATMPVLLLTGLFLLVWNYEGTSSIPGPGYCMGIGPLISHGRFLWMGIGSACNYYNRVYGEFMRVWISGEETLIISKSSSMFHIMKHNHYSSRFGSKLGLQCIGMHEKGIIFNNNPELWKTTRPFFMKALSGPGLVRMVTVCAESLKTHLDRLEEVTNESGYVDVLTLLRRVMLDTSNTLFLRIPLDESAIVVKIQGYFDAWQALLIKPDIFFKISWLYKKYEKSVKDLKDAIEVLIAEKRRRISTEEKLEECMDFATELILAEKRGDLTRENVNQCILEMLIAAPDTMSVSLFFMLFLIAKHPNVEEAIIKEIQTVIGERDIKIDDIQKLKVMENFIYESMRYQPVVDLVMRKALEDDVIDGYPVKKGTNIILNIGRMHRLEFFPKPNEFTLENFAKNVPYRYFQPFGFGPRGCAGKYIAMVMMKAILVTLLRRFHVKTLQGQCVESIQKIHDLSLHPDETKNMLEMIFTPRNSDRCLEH

Compound	outcome [1]	Potency [2]	Potency [3]	outcome [4]	Potency [5]	Potency [6]	Potency [7]	Potency [8]	outcome [9]	Potency [10]	outcome [11]	Potency [12]	Potency [13]	Potency [14]	outcome [15]	Potency [16]	outcome [17]	Potency [18]	outcome [19]
O=C(O)c1cccc(Cl)c1Cl	inactive	inactive	inactive	inactive	inactive	inactive	inactive	inactive	inactive	inactive	inactive	inactive	inactive						
O=C1C=CC(=O)O1	inactive	inactive	inactive	inactive	inactive	inactive	inactive	inactive	inactive	inactive	inactive	inactive	inactive	inactive	inactive				
CC(C)(C)c1cccc(O)c1	inactive	61.1 µM (active)		inactive	inactive	inactive	inactive	inactive	inactive	inactive	inactive	inactive	inactive	inactive	inactive	inactive	inactive	inactive	inactive
CCN(O)CC	inactive	inactive	inactive	inactive	inactive	inactive		inactive				inactive	inactive	inactive	inactive				
C=CC(C)(O)CC/C=C(\C)CCC=C(C)C (stereo not drawn)	inactive	inactive and 4.33 µM (active)	inactive	inactive	inactive	inactive		inactive				inactive	inactive		inactive				
CCCCOc1cc(C(=O)NCCN(CC)CC)c2ccccc2n1	inactive	5.07 µM (active)	10.1 µM (active)	inactive	inactive	11.4 µM (active)		inactive				inactive	inactive	10.1 µM (active)	inactive				
C[C@]12C(=O)OC(=O)[C@H]1[C@H]1C=C[C@@H]2C1	inactive	inactive	inactive	inactive	inactive	inactive	inactive	inactive	inactive		inactive	inactive	inactive		inactive				
C=Cc1ccccc1	inactive	inactive	inactive	inactive	inactive	inactive	inactive	inactive	inactive	inactive	inactive	inactive	inactive		inactive				
FC(F)(F)C(F)(F)C(F)(F)C(F)(F)C(F)(F)C(F)(F)C(F)(F)C(F)(F)Br	inactive	inactive	inactive		inactive	inactive	inactive	inactive	inactive	inactive	inactive	inactive	inactive	inactive	inactive				
Cc1c(-c2ccccc2)oc2c(C(=O)OCCN3CCCCC3)cccc2c1=O	inactive	inactive	inactive	inactive	inactive	inactive	inactive	inactive	inactive	inactive	inactive	inactive			inactive				
CN1CCC[C@@H]1Cc1c[nH]c2ccc(CCS(=O)(=O)c3ccccc3)cc12	inactive	33.5 µM (active)	29.8 µM (active)	inactive	inactive			inactive					inactive	21.1 µM (active)	inactive				
CC(CNC1CCCCC1)OC(=O)c1ccccc1 (stereo not drawn)	inactive	inactive	inactive	inactive	inactive	inactive	inactive	inactive	inactive	inactive	inactive	inactive	inactive	inactive	inactive				
CC(C)c1ccccc1	inactive	inactive	inactive			inactive	inactive	inactive	inactive	inactive	inactive	inactive		inactive	inactive	inactive	inactive	inactive	inactive
CCC(=O)c1ccc2c(c1)N(CCCN(C)C)c1ccccc1S2	inactive	8.41 µM (active)	7.5 µM (active)			7.5 µM (active)		inactive									inactive	inactive	
CN1[C@@H]2CC[C@H]1CC(OC(=O)c1c[nH]c3ccccc13)C2 (stereo partly drawn)	inactive	inactive	inactive	inactive		23.7 µM (active)		inactive				inactive	inactive		inactive				
O=C(O)[C@@H]1CSCN1	inactive	inactive	inactive	inactive	inactive	inactive		inactive					inactive		inactive				
COC(=O)c1ccc(OC)cc1	inactive	inactive	inactive	inactive	inactive	inactive		inactive				inactive	inactive		inactive				
O=C1CCCCC1C1CCCCC1 (stereo not drawn)	inactive	inactive	inactive	inactive	inactive		inactive	inactive	inactive	inactive	inactive	inactive	inactive	inactive	inactive				
CCC1(C)NC(=O)NC1=O (stereo not drawn)	inactive	inactive	inactive	inactive	inactive	inactive						inactive	inactive	inactive	inactive				
CC1(O)CSC(C)(O)CS1 (stereo not drawn)	inactive	61.1 µM (active)	61.1 µM (active)	inactive	inactive	inactive	inactive	inactive	inactive	inactive	inactive	inactive	inactive	inactive	inactive	inactive	inactive	inactive	inactive
CCCc1c2oc(C(=O)O)cc(=O)c2cc2c(=O)cc(C(=O)O)n(CC)c12	inactive	inactive	inactive	inactive	inactive		inactive		inactive	inactive	inactive	inactive	inactive						
CC(C)C(=O)OC/C=C/c1ccccc1	inactive	inactive	inactive	inactive	inactive	inactive	inactive	inactive	inactive	inactive	inactive	inactive	inactive	inactive	inactive				
CC(C)=CCC[C@](C)(O)[C@@H]1CC=C(C)CC1	inactive	inactive	inactive	inactive	inactive	inactive						inactive	inactive	inactive	inactive				
Cc1c[nH]c(=S)[nH]c1=O	inactive	inactive	inactive			inactive	inactive	inactive	inactive	inactive	inactive	inactive		inactive	inactive				
CC(=O)Oc1cc(C(C)C)c(OCCN(C)C)cc1C	inactive	inactive	inactive	inactive	inactive	inactive		inactive					inactive	inactive	inactive				
